From PubChem BioAssay AID1486 (The Scripps Research Institute Molecular Screening Center, 2009)
“And” between values parts separate entries of the source, which are not always exact repeats. Equal entries are not always repeated. Among all 220,000 compounds or so, about 2,400 (1.1%) were called active.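 How the source made its calls: active means inhibition above a per-campaign cutoff, the mean inhibition of all tested compounds plus 3 SD (cut at about 27% in these data); inactive means the rest.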 What follows is part of a selection rich in actives, with near analogues and random picks from the rest.

Assay: growth loss in parental Ba/F3 cells – cell-based, murine pro-B, CellTiter-Glo luminescence, counter-screen for JAK2V617F inhibitor project (AID 1486);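 further: 0% = DMSO wells and 100% = JAK Inhibitor I control wells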
Conditions: Ba/F3 parental viability, CellTiter-Glo ATP luminescence; at 5.6 µM; stronger effect = higher value

Row | SMILES | inhibition
1 | CCN(CC)S(=O)(=O)c1ccc(OC(C)C)c(N)c1 | 5.49% (inactive)
2 | c1ccc(-n2ncc3c(N4CCCC4)ncnc32)cc1 | 2.78% (inactive)
3 | O=C(Cc1ccc2c(c1)CCCC2)Nc1ccccc1Cl | 6.44% (inactive)
4 | Nc1ccc(Oc2ccc(Cl)cc2)cc1 | 9.91% (inactive)
5 | O=C(c1cccnc1)N(c1cc2sc(=O)oc2c2ccccc12)S(=O)(=O)c1ccccc1 | 12.4% (inactive)
6 | Cc1ccc(/C=C/C(=O)O)cc1S(=O)(=O)N1CCC(Cc2ccccc2)CC1 | -3.54% (inactive)
7 | CCOC(=O)N1CCN(C(c2cccnc2)c2ccc3cccnc3c2O)CC1 (stereo not given) | 35.8% (active)
8 | COc1ccc(Cn2c(-c3ccc(Cl)cc3)c[n+]3ccccc23)cc1 | 76.4% (active)
9 | O=C(NNC(=O)C1C2CCC(C2)C1C(=O)O)c1ccc(Cl)cc1 (stereo not given) | 2.39% (inactive)
10 | CCOc1ccccc1C(=O)NCc1ccco1 | 4.63% (inactive)
11 | O=C(N/N=C/c1c[nH]c2ccccc12)c1cc2ccccc2o1 | -2.26% (inactive)
12 | COc1ccc2c(c1OC)C(=O)OC2Nc1nc(-c2ccccc2)cs1 (stereo not given) | 40.2% (active)
13 | CC[n+]1c(C)n(-c2ccccc2)c2ccc(NC(C)=O)cc21 | 57.7% (active)
14 | Cn1ccc(=Nc2ccc(NC(=O)c3ccc(N=c4ccn(C)c5ccc([N+](=O)[O-])cc45)cc3)cc2)cc1 | 29.7% (active)
15 | CCc1cc(CNC(=O)CC2C(=O)NCCN2Cc2ccccc2C(F)(F)F)on1 (stereo not given) | 2.77% (inactive)
16 | CC12CCC(C(=O)N(NC(=O)c3ccccc3O)C1=O)C2(C)C (stereo not given) | 8.25% (inactive)
17 | NS(=O)(=O)c1ccc(NC(=O)COC(=O)c2ccc(Cl)nc2)cc1 | 4.09% (inactive)
18 | Cc1cc(N2CCN(Cc3ccc4c(c3)OCO4)CC2)n2ncnc2n1 | 8.83% (inactive)
19 | CC1=C/C(=N\S(=O)(=O)c2ccccc2)C(C(C)C)=CC1=O | 5.54% (inactive)
20 | COc1ccc(C2CC(=O)Nc3cc(C)c(C)cc32)c(OC)c1OC (stereo not given) | 3.54% (inactive)
21 | O=c1[nH]c2cccnc2n(CCNc2ncc(C(F)(F)F)cc2Cl)c1=O | 3.7% (inactive)
22 | Cn1c(-c2ccc(F)cc2)cnc1SCC(=O)NNC(=O)Cc1ccccc1 | 1.6% (inactive)
23 | CCOC(=O)C1CCN(C(=O)/C=C/c2cc(OC)c(OC)c(OC)c2)CC1 | 2% (inactive)
24 | Cc1nc(/N=C(\N)NC(=O)NC2CCCCC2)nc2ccccc12 | 4.49% (inactive)
25 | C/C(=N/Nc1nc(-c2ccccc2)c(CC(=O)O)s1)c1ccccc1 | 2.81% (inactive)

Row | SMILES | inhibition
26 | O=C1/C(=C\c2ccsc2)NC(=S)N1c1ccccc1 | 1.31% (inactive)
27 | COc1ccc(C2C=C(c3ccc(Br)cc3)Nc3nc(NS(C)(=O)=O)nn32)cc1 (stereo not given) | -0.92% (inactive)
28 | COc1ccccc1Nc1nc(N)nc(CN(C)C2CCCCC2)n1 | 0.48% (inactive)
29 | O=c1oc(-c2ccccc2NS(=O)(=O)c2ccc(Cl)cc2)nc2ccccc12 | 2.45% (inactive)
30 | Cc1cc(C)c(NC(=O)CN2CCOCCOCCOCCOCC2)c(C)c1 | 2.62% (inactive)
31 | CCc1ccc(NC(=O)N2CCN(c3ccccc3)CC2)cc1 | 1.4% (inactive)
32 | Cc1ccccc1-c1nc(C#N)c(NCc2ccco2)o1 | 11.3% (inactive)
33 | CC(C)CCN1CCN(Cc2cn[nH]c2C2CCCCC2)CC1CCO (stereo not given) | 5.24% (inactive)
34 | C/C(=N\N1CCN(Cc2ccc(C)cc2)CC1)c1ccco1 | 3.54% (inactive)
35 | O=C(c1ccc(Cl)cc1)N1N=C(c2ccccn2)CC1(O)C(F)(F)F (stereo not given) | 0.67% (inactive)
36 | O=c1cc(O)c(-c2cccc(C(F)(F)F)c2)c(Cl)[nH]1 | 13.5% (inactive)
37 | Cn1c(-c2ccccc2)c[n+]2c1CCCCC2 | 3.67% (inactive)
38 | COc1ccc(C2=NOC(C(=O)NCc3ccco3)C2)cc1OC (stereo not given) | 64.1% (active)
39 | CC(NC(=S)Nc1ccccc1)C(c1cccs1)N1CCOCC1 (stereo not given) | -4.02% (inactive)
40 | CN1/C(=C\C=C2\N=C(c3ccc(F)cc3)OC2=O)C(C)(C)c2ccccc21 | 30.4% (active)
41 | Cc1ccc(C(=O)C[n+]2cc(-c3ccccc3)n3c2CCCCC3)cc1 | 70.7% (active) and 65.4% (active)
42 | COc1cc2c(cc1/C=C1/NC(=O)N(c3ccccc3)C1=O)OCO2 | 10.5% (inactive)
43 | CCNc1nc(-c2cc3ccccc3o2)cs1 | 3.67% (inactive)
44 | CC1(C)CC(=O)C/C(=N\NC(=O)c2cccs2)C1 | 8.84% (inactive)
45 | O=C1CC(c2ccccc2)CC(O)=C1C=NCCN1CCOCC1 (stereo not given) | 2.34% (inactive)
46 | C[C@@H](C(=O)N1CCNCC1)n1cc(CCC(=O)O)nn1 | -3.7% (inactive)
47 | COc1ccc(-c2cc(C(F)(F)F)nc(S(C)(=O)=O)n2)cc1OC | 32.3% (active)
48 | Cc1c(CCO)c(=O)n(-c2ccccc2)n1S(=O)(=O)c1ccc(F)cc1 | 41% (active)
49 | Cc1nc2ccc(C(=O)O)cc2[nH]1 | -0.24% (inactive)
50 | COC(=O)Nc1ccc(S(=O)(=O)N2CCN(CCN3C(=O)C4C5C=CC(C5)C4C3=O)CC2)cc1 (stereo not given) | 5.02% (inactive)

Row | SMILES | inhibition
51 | Cc1cc([N+](=O)[O-])ccc1NC(=O)c1ccc(NC(=O)C(C)C)cc1 | 6.88% (inactive)
52 | CCO/C=C1\C(=O)N(c2ccc(OCC)cc2)C(=O)c2ccccc21 | 0.91% (inactive)
53 | COC(=O)CCNC(=O)c1ccc2[nH]c(C)c(C)c2c1 | 3.29% (inactive)
54 | Cc1ccc(C(C)C)cc1OCCN1CCCC1 | 5.38% (inactive)
55 | Cc1ccc(Oc2ccc(N)cc2)cc1 | 2.65% (inactive)
56 | COc1ccc2nc(Nc3nc(-c4cc5ccccc5oc4=O)cs3)sc2c1 | 6.64% (inactive)
57 | CCOC(=O)c1[nH]c2c(c1C)C(=O)CC(c1ccc(N(C)C)cc1)C2 (stereo not given) | 4.47% (inactive)
58 | Cc1cc(O)ccc1NC1=CC(=O)CC(C)(C)C1 | 6.24% (inactive)
59 | CCCc1nnc(SCC(=O)N2C(C)CCCC2C)n1CC (stereo not given) | 2.43% (inactive)
60 | O=C(NCC1CCCCC1)c1cc(S(=O)(=O)N2CCCCC2)ccc1N1CCOCC1 | 8.85% (inactive)
61 | O=c1c2ccccc2nc2n1C(CSCc1ccccc1)CS2 (stereo not given) | 39.8% (active)
62 | Cc1ccc(CNC(=O)CCNC(=O)Cn2ccc3ccccc3c2=O)cc1 | 8.67% (inactive)
63 | CCOc1cccc(NC(=O)Cn2nc(-c3ccc4c(c3)OCCO4)ccc2=O)c1 | 1.09% (inactive)
64 | CC(C)OCCCNc1ncnc2c1[nH]c1ccc(F)cc12 | 69.9% (active)
65 | C=CCOCCN(C)C1=NS(=O)(=O)c2ccccc21 | 3.69% (inactive)
66 | CCCOC(=O)c1[nH]c2c(c1C)C(=O)CC(c1cccs1)C2 (stereo not given) | 75.9% (active)
67 | CCOC(=O)N1CCN(C(=O)C2CCN(c3ncnc4c3sc3cccc(F)c34)CC2)CC1 | 40.6% (active)
68 | O=C(/C=C/c1ccc(OCc2c(F)cccc2Cl)cc1)N1CCOCC1 | 67.9% (active)
69 | O=C(/C=C/c1ccc(Cl)c([N+](=O)[O-])c1)c1ccc(O)cc1 | 2.68% (inactive)
70 | COc1cc(C2CC(=O)c3cnc(NC(C)=O)nc3C2)cc(OC)c1OC (stereo not given) | 2.9% (inactive)
71 | O=C(c1cncc(Br)c1)N1CCN(c2ccc([N+](=O)[O-])cc2)CC1 | 6.79% (inactive)
72 | COC(=O)c1ccc(Cc2ccccc2)o1 | 1.87% (inactive)
73 | C=CCNc1scc(-c2ccccc2)[n+]1CC=C | 1.05% (inactive)
74 | O=C(COC(=O)CCCNC(=O)c1ccc(Cl)cc1)Nc1cc(Cl)ccc1Cl | 2.29% (inactive)
75 | Cc1ccc(/C=N/NC(=O)COc2ccccc2-c2ccccc2)cc1 | 83.4% (active)

Row | SMILES | inhibition
76 | CC(C)Nc1nnc(SCC(=O)/C=C2\N(C)c3ccccc3C2(C)C)s1 | 0.74% (inactive)
77 | COC(=O)Nc1nc2ccc(Sc3ccccc3)cc2[nH]1 | 76% (active)
78 | COc1cc2c(cc1OC)CN(C(=O)c1ccc(S(=O)(=O)N3CCCCCC3)cc1)CC2 | 10% (inactive)
79 | CC(=O)Nc1nc(N(C)C)nc(N(C)C)n1 | 2.27% (inactive)
80 | CN1CCc2nc(SC(C(=O)O)c3ccccc3)c(C#N)c(-c3cccs3)c2C1 (stereo not given) | -0.18% (inactive)
81 | Cc1cc(C)c(C(N)=O)c(Cl)n1 | 1.66% (inactive)
82 | Cc1cc(Cl)ccc1C(=O)C1CCCN(C(=O)CCN2CCCO2)C1 (stereo not given) | 0.61% (inactive)
83 | COc1ccc(Cl)cc1NC(=O)C(C)N1CCc2ccccc21 (stereo not given) | 4.67% (inactive)
84 | CCc1cccc(CC)c1NC(=S)NCc1ccc2[nH]c(C)cc2c1 | 8.67% (inactive)
85 | COCc1cc(=O)oc2cc(NS(=O)(=O)c3ccc(C)cc3)ccc12 | -1.36% (inactive)
86 | CCOC(=O)c1[nH]c2c(c1-c1ccccc1)C(=O)CC(c1ccc(Cl)cc1)C2 (stereo not given) | 8.29% (inactive)
87 | CCN(CC)C(=O)CSC(Nc1cccc(F)c1)=C(C#N)C#N | -0.34% (inactive)
88 | COc1cccc(Cn2cnc3c([N+](=O)[O-])c(C)c(C)cc32)c1 | 9.27% (inactive)
89 | CCCC(=O)Nc1nc2ccc(NC(=O)c3cccnc3)cc2s1 | 6.39% (inactive)
90 | CN(CC(=O)Nc1cccc(F)c1)CC(=O)Nc1cccc([N+](=O)[O-])c1 | 3.37% (inactive)
91 | Cc1ccc(S(=O)(=O)Nc2ccc3ncccc3c2)cc1 | 37.5% (active)
92 | CC1(C)CCSC(/C=C/c2ccccc2)=N1 | -2.99% (inactive)
93 | CN1CCN(C(=O)CCc2nc(-c3ccc(Cl)cc3)no2)CC1 | 5.12% (inactive)
94 | CCN(CC)c1ccc(NC(=O)c2ccc(Cl)nc2)cc1 | 72.5% (active)
95 | Cc1cc(OCCCC(=O)NCCN2C(=O)S/C(=C\c3cccnc3)C2=O)ccc1Cl | 6.03% (inactive)
96 | COc1cc(OC)nc(S(C)(=O)=O)n1 | -0.84% (inactive)
97 | CN(NC(=O)c1ccccc1F)c1nc(C(F)(F)F)nc2ccccc12 | 73.9% (active)
98 | O=c1c2ccccc2nc2n1C(CSCc1cccc(C(F)(F)F)c1)CS2 (stereo not given) | 17.3% (inactive)
99 | CCOC(=O)CSC1=C(C#N)C(c2sccc2C)CC(=O)N1 (stereo not given) | 81.7% (active)
100 | Cc1cc(NC(=O)Nc2ccc(Cl)cc2)n(-c2ccccc2)n1 | 0.47% (inactive)
